Source: PubChem BioAssay AID2546 (National Center for Advancing Translational Sciences (NCATS), 2010)
The whole screen tested about 310,000 compounds, of which about 11,000 (3.5%) were called active. About 8% were inconclusive and are not listed. The call rests on the fitted dose curve; in most records, active means well fitted inhibition curve with a large enough effect; inconclusive means small, poorly fitted or top-dose-only effect, or effect the other way; inactive means flat fitted curve, though single readings scatter. Only a selection was taken, and actives are over-represented in it overall.

Test: VP16 counterscreen qHTS for inhibitors of ROR gamma transcriptional activity;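 further: Gal4-VP16 expression switched on by copper sulfate through the metallothionein promoter; nearly all actives have a fitted effect of over 50% in size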
Details: Drosophila S2 Gal4-VP16 UAS-luciferase, luminescence, 20 h; series mostly up to 53.6 µM; activity, negative = inhibition: at the top concentration
Excerpt: NIH Molecular Libraries Probe Production Network [MLPCN]
NIH Chemical Genomics Center [NCGC]
Assay Provider: Dan Littman, New York University
The retinoic acid-related orphan receptor (ROR) gamma is a transcription factor that has a central role in the differentiation of Th17 cells, a subset of T helper cells that secrete the inflammatory cytokines IL-17, IL-17F, and IL-22. Th17 cells have been implicated in graft versus host disease, autoimmune disease and asthma. ROR gamma is induced in naive T helper cells in the presence of TGF-beta combined with IL-6, IL-21, or IL-23, and thereafter directs the expression of the Th17 lineage cytokines. To identify nonspecific inhibitors, a Drosophila Schneider cell line was stably transfected with two vectors: a gene expressing a fusion of the Gal4 DNA binding domain and VP16 transactivation domain under the control of the metallothionine promoter and a Photinus luciferase reporter regulated by the Gal4 binding site enhancer, UAS. […] Small molecule inhibitors that inhibit components common to the RORgt and VP16 assays, such as the Gal4 DNA binding domain or the UAS luciferase reporter, will be active in both assays and thus scored as nonspecific.
For screening, 600 cells in 4 uL/well were dispensed into white solid 1536-well plates (Grenier) using a solenoid-based dispenser. Following transfer of 23 nL compound or DMSO vehicle by a pin tool, the plates were incubated 1 hr at ambient temperature, and 1 uL/well copper sulfate (700 uM final concentration) was added. The plates were centrifuged 15 s at 1000 RPM and incubated 20 hr at ambient temperature. After addition of 1.5 uL Photinus luciferase detection reagent, the plates were incubated 10 min at ambient temperature and then read by a ViewLux (Perkin Elmer) to detect luminescence.
On the % scale 0 is the no-effect control and ±100 the full control effect; potency means the concentration at half of the fitted maximal effect.

SMILES	Potency	activity, negative = inhibition
CCCCCCCCCCCCCC(=O)O[C@@H]1[C@@H](C)[C@@]2(O)[C@@H](C=C(CO)C[C@]3(O)C(=O)C(C)=C[C@@H]23)[C@@H]2C(C)(C)[C@]12OC(C)=O	–	-3.2% (inactive)
Fc1ccc(C(OCCN2CCN(C/C=C\c3ccccc3)CC2)c2ccc(F)cc2)cc1	15.8 µM (active)	–
COc1ccc(C2Oc3c(I)c(OC)cc(OC)c3CC2O)cc1OC (centres undefined)	–	7.75% (inactive)
N[C@H](Cc1o[nH]c(=O)c1Cl)C(=O)O	–	-10.8% (inactive)
c1ccc(N2CC[C@@]3(CCCNC3)C2)nc1	–	-11.8% (inactive)
O=P1(Oc2ccccc2)CC(O)C(O)C(COCc2ccccc2)O1 (centres undefined)	–	-5.85% (inactive)
COC(=O)N1C(c2ccccc2)C1c1ccccc1 (centres undefined)	–	9.71% (inactive)
CCCCC#N	–	10.3% (inactive)
Cc1ccc(NC(=O)CN(C)CC(=O)Nc2cccc(F)c2)cc1[N+](=O)[O-]	4.47 µM (active)	–
O=C1NC(=O)N(c2ccccc2)C(=O)/C1=C/c1ccc([N+](=O)[O-])s1	–	6.23% (inactive)
CC[C@H]1CN2CCc3cc(OC)c(OC)cc3[C@@H]2C[C@@H]1C[C@H]1NCCc2cc(OC)c(OC)cc21	1.26 µM (active)	–
CN1CCN(c2cc(N3CCNCC3)ccc2[N+](=O)[O-])CC1	–	-5.63% (inactive)
CN[C@@H]1C[C@H]2O[C@@](C)([C@@H]1OC)n1c3ccccc3c3c4c(c5c6ccccc6n2c5c31)C(=O)NC4	–	-1.08% [at 10 µM] (inactive)
Clc1ccccc1	–	-4.14% (inactive)
CCCCCCCCc1[se]c2ccccc2c1Br	–	-0.332% (inactive)
CCC(C)C(=O)O[C@@H]1C[C@@]2(C)C(c3ccoc3)OC(=O)CC23OC2(C)O[C@@]14[C@@]1(C)C(CC(=O)OC)C5(C)CC1(O)C(O)(C5OC(=O)C1(C)OC1C)C(OC(C)=O)[C@@]34O2 (some centres undefined)	–	-14.6% (inactive)
CCCCn1c(=O)c(C(=O)Nc2ccccc2Cl)c(O)c2ccccc21	–	26.2% (inactive)
O=C1CCc2cccc3c2N1CC3	–	-7.75% (inactive)
CC(C)(O)c1[se]c2ccccc2c1I	–	-17.8% (inactive)
CC(C)(Cc1c[nH]c2ccc(Cl)cc12)NCCOc1ccccc1OCC1CC1	15.8 µM (active)	–
C=CC#N	–	10.3% (inactive)

SMILES	Potency	activity, negative = inhibition
COC1CC(OC2CC[C@@]3(C=O)C4CC[C@]5(C)C(C6=CC(=O)OC6)CC[C@@]5(O)C4CC[C@]3(O)C2)OC(C)C1O (some centres undefined)	–	16.8% (inactive)
CCCCCn1c(=O)c(C(=O)NCc2ccccn2)c(O)c2ccccc21	17.8 µM (active)	–
COc1cc2c(cc1OC)[C@@H]1C(=O)c3ccc(O)c(CC=C(C)C)c3OC1CO2 (some centres undefined)	–	-2.2% (inactive)
CN1CCCC(=C(c2cccs2)c2cccs2)C1	–	-0.628% (inactive)
CC(C)(C)C(O)(CCc1ccc(Cl)cc1)Cn1cncn1 (centres undefined)	–	-6.68% (inactive)
Nc1ccc(-c2ccc(N)c(N)c2)cc1N	–	15.7% (inactive)
CC1=CC(=O)C2=C(C)C[C@H](O)[C@H]3[C@H](C)C(=O)O[C@@H]3C12 (some centres undefined)	–	-4.17% (inactive)
CN1C2CC3CC1C(O3)C2O (centres undefined)	–	7.32% (inactive)
N#Cc1c(Cl)c(Cl)c(Cl)c(C#N)c1Cl	1.78 µM (active)	–
ClC(Cl)=C(Cl)C(Cl)=C(Cl)Cl	–	2.07% (inactive)
COC1=C[C@]23CCCN2CCc2cc4c(cc2[C@@H]3[C@@H]1O)OCO4	–	-7.05% (inactive)
CCCCC(=O)N/N=C/c1c(O)n(-c2ccccc2)c(=O)[nH]c1=O	–	1.03% (inactive)
Cc1cccc([C@H](C)c2cnc[nH]2)c1C	–	3.21% (inactive)
CC(Cl)Cl	–	4.63% (inactive)
CCN1C[C@@]2(COC)CC[C@H](OC)[C@]34[C@@H]1[C@]1(OCO[C@@]15C[C@@H](OC)C1C[C@H]3[C@H]5[C@@H]1OC)[C@H](O)[C@@H]24	–	2.2% [at 17 µM] (inactive)
N[C@H](C(=O)O)c1cc(=O)[nH]o1	–	-10.3% (inactive)
Clc1ccc([C@@H]2C[C@H]3CC[C@@H]2N3)cn1	–	5.01% (inactive)
Cc1nc2ccccn2c1P(=S)(N1CCCCC1)N1CCCCC1	11.2 µM (active)	–
C[C@@H]1C[C@@H]2O[C@H]2/C=C\C=C\C(=O)Cc2c(Cl)c(O)cc(O)c2C(=O)O1	12.6 µM (active)	–
CC(C)(c1ccccc1)c1ccc(O)cc1	–	7.15% (inactive)
CNC(C)[C@@H](O)c1ccccc1 (some centres undefined)	–	9.08% (inactive)

SMILES	Potency	activity, negative = inhibition
BrC1C(Br)C(Br)C(Br)C(Br)C1Br (centres undefined)	7.94 µM (active)	–
COC(=O)c1ccc2[se]c(CC3CCCCC3)c(I)c2c1	–	1.9% (inactive)
c1csc(CN2CCCC3(CCNCC3)C2)n1	–	5.75% (inactive)
CCCCC/C=C\C/C=C\C/C=C\C/C=C\CCCCCC(=O)NCCO	inactive	–
C[C@H]1C/C=C/[C@@H]2[C@@H]3O[C@]3(C)[C@@H](C)[C@H]3[C@H](Cc4ccccc4)NC(=O)[C@]32OC(=O)O/C=C/[C@](C)(O)C1=O	–	2.16% (inactive)
CCCCC/C=C\C/C=C\C/C=C\C=C\[C@H](CCCC(=O)O)OO	–	-1.54% (inactive)
c1ccc2sc(SNC3CCCCC3)nc2c1	–	2.39% (inactive)
C[C@@]12CC[C@H]3[C@@H](CC[C@]4(O)C[C@H](O)CC[C@@]34C=O)[C@]1(O)CC[C@@H]2C1=CC(=O)OC1	–	4.3% [at 17 µM] (inactive)
N#CC(C#N)=Cc1cc(O)c(O)c([N+](=O)[O-])c1	22.4 µM (active)	–
CN1CCN(C(=O)O[C@@H]2c3nccnc3C(=O)N2c2ccc(Cl)cn2)CC1	–	-7.9% (inactive)
COc1cccc(N2C(=O)NC(=O)/C(=C\c3ccc([N+](=O)[O-])s3)C2=O)c1	–	-11.7% (inactive)
C/C(=C\C=C/[C@@H](C)C(=O)O)[C@H]1CN[C@H](C(=O)O)[C@@H]1CC(=O)O	–	-2.02% (inactive)
CCN1C[C@]2(C)CC[C@H](O)[C@@]34[C@@H]5CC6[C@@H](OC)C[C@@](O)([C@@H]5[C@@H]6O)[C@H](C[C@@H]23)[C@H]14	–	2.08% [at 17 µM] (inactive)
Cc1cccc(N2C(=O)NC(=O)/C(=C\c3cnn(-c4ccccc4)c3)C2=O)c1	12.6 µM (active)	–
N#CCCCl	inactive	–
CCCCC(=O)N/N=C/c1c(O)n(CC)c(=S)n(CC)c1=O	3.16 µM (active)	–
CCN(CC)c1nc(C)cc(OP(=S)(OC)OC)n1	–	-2.31% (inactive)
c1ccc(CCCCN2CCC(c3ccccc3)CC2)cc1	–	16% (inactive)
CC(=O)c1c(O)c(C)c(O)c(Cc2c(O)c3c(c(C(=O)/C=C\c4ccccc4)c2O)OC(C)(C)C=C3)c1O	–	-0.988% (inactive)
C1CC[C@H]([C@@]23C[C@H](C[C@H]4CCCN[C@H]42)[C@@H]2CCCCN2C3)NC1	–	-7.87% (inactive)
C[C@H]1CC[C@@]2(NC1)O[C@@H]1C[C@H]3[C@@H]4CC=C5C[C@@H](O)CC[C@]5(C)[C@@H]4CC[C@]3(C)[C@@H]1[C@@H]2C	–	-5.63% [at 17 µM] (inactive)

SMILES	Potency	activity, negative = inhibition
COc1cc(-n2c(=S)[nH]c3ccc(C)cc3c2=O)c(Cl)cc1Cl	5.62 µM (active)	–
O=c1oc2ccccc2c(O)c1C(c1ccccc1O)c1c(O)c2ccccc2oc1=O	–	-0.571% (inactive)
C=CCSSCC=C	–	-13.7% (inactive)
NC[C@H](O)c1ccc(O)cc1	–	4.06% [at 17 µM] (inactive)
C[C@]12O[C@H](C[C@@]1(O)C(=O)O)n1c3ccccc3c3c4c(c5c6ccccc6n2c5c31)CNC4=O	–	-2.92% (inactive)
C[C@@H]1C[C@H]2CC[C@H](O2)[C@H](C)C(=O)O[C@@H](C)C[C@@H]2CC[C@@H](O2)[C@@H](C)C(=O)O[C@H](C)C[C@H]2CC[C@H](O2)[C@H](C)C(=O)O[C@@H](C)C[C@@H]2CC[C@@H](O2)[C@@H](C)C(=O)O1	1 µM (active)	–
CC[C@@H]1CN2CC[C@@H]1C[C@H]2[C@H](O)c1ccnc2ccc(OC)cc12	–	9.73% (inactive)
N#Cc1cc(Br)c(O)c(Br)c1	–	-13.2% (inactive)
COc1ccccc1-c1[se]c2ccccc2c1I	–	-3.29% (inactive)
O=C(Nc1cccc(F)c1)N1CC[C@@]2(CCCN(C(=O)Oc3ccccc3)C2)C1	–	-13.3% (inactive)
c1ccc(CN2CC[C@@]3(CCCNC3)C2)cc1	–	-2.59% (inactive)
CCCCC(=O)N/N=C/c1c(O)n(CCC2=CCCCC2)c(=O)[nH]c1=O	–	1.97% (inactive)
COC([CH2][Hg])CNC(=O)c1ccccc1OCC(=O)O (centres undefined)	–	3.54% (inactive)
O=C(N/N=C/c1ccc([N+](=O)[O-])o1)c1cc([N+](=O)[O-])cc([N+](=O)[O-])c1O	–	-5.16% (inactive)
CC(=O)[O][Sn]([c]1ccccc1)([c]1ccccc1)[c]1ccccc1	3.55 µM (active)	–
ClCCBr	–	-6.24% (inactive)
CC[N+](C)(CC)CCC[n+]1c(-c2ccccc2)c2cc(N)ccc2c2ccc(N)cc21	2.51 µM (active)	–
CC(C)(c1ccc(OC[C@@H]2CO2)cc1)c1ccc(OC[C@H]2CO2)cc1	–	1.63% (inactive)
CCCCCn1c(=O)c(C(=O)Nc2c(C)n(C)n(-c3ccccc3)c2=O)c(O)c2ccccc21	–	-11.3% (inactive)
COc1cccc(-c2nc3ccc(N4CCN(C)CC4)cc3[nH]2)c1	2 µM (active)	–
CN(C)C[C@H]1CCCC[C@]1(O)c1cccc(O)c1	–	-7.52% (inactive)
